This note sets out measurements from PubChem BioAssay (Tox21).

A short description of experiment [1]: qHTS assay for small molecule agonists of the p53 signaling pathway - cell viability (AID 651633; calls by dose curve; note: nearly all actives have a fitted effect of over 30% in size; note: potency is the fitted concentration of half-maximal effect). The procedure, abridged: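 p53RE-bla cells were treated with compound for 16 hours at 37 C. Cytotoxicity was then measured as CellTiter-Glo luminescence after 30 min at room temperature.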
Experiment [2] can be described thus: qHTS assay for small molecule disruptors of the mitochondrial membrane potential - cell viability (AID 720634; calls by dose curve; note: nearly all actives have a fitted effect of over 20% in size; note: potency is the fitted concentration of half-maximal effect). The procedure, abridged:
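Cytotoxicity was measured by ATP quantitation in HepG2 wells that had first been treated with compound for 1 hr and stained with m-MPI dye; CellTiter-Glo incubation was 30 min at room temperature.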
For orientation: qHTS replaces the single test concentration by a dilution series.

Experiment [3] in a line: qHTS assay for small molecule disruptors of the mitochondrial membrane potential (AID 720635). Note: potency is the fitted concentration of half-maximal effect. The procedure, abridged: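 HepG2 cells exposed to compound 1 hr at 37C, then Mito-MPS dye 30 min. Ratio read of aggregate (540/590 nm) versus monomer (490/535 nm) fluorescence.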
A short description of experiment [4]: qHTS assay to test for compound auto fluorescence at 590 nm (red) in HepG2 cells (AID 720674). Note: % is set by controls: 0 for no effect and ±100 for the full control effect. The gist of the method:
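Fluorescence at 590 nm emission following 540 nm excitation was recorded from HepG2 wells one hour after compound transfer, with DMSO-only wells as vehicle and Rose Bengal sodium equivalency as the scale.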

The nature of experiment [5]: qHTS assay to test for compound auto fluorescence at 535 nm (green) in HepG2 cells (AID 720675). Note: potency is the fitted concentration of half-maximal effect.
Experiment [6] can be described thus: qHTS assay to test for compound auto fluorescence at 460 nm (blue) in HEK293 cells (AID 720678). Note: % is set by controls: 0 for no effect and ±100 for the full control effect. The procedure, abridged: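 Measured: blue fluorescence (Ex 405/Em 460 nm) of compound-treated HEK293 cells, incubated overnight at 37C with 5% CO2 and scaled to triamterene equivalents.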
Experiment [7] in a line: qHTS assay to test for compound auto fluorescence at 590 nm (red) in HEK293 cells (AID 720679). Note: % is set by controls: 0 for no effect and ±100 for the full control effect. The procedure, abridged: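 Using HEK293 cells at 2,000 per well, the screen added 23 nL of each compound after cell attachment and incubated overnight (37C, 5% CO2). The plate reader then captured red-label fluorescence, Ex/Em 540/590nm.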
A short description of experiment [8]: qHTS assay to test for compound auto fluorescence at 535 nm (green) in HEK293 cells (AID 720680). Note: potency is the fitted concentration of half-maximal effect.
Experiment [9] can be described thus: qHTS assay to test for compound auto fluorescence at 460 nm (blue) in HEK293 cell free culture (AID 720681). Note: % is set by controls: 0 for no effect and ±100 for the full control effect. The gist of the method:
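Compounds were added to cell-free DMEM with 10% FBS and fluorescence read directly. The blue channel used 405 nm excitation and 460 nm emission, with triamterene as the reference fluorophore.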

Experiment [10] is described as follows: qHTS assay to test for compound auto fluorescence at 535 nm (green) in HEK293 cell free culture (AID 720682). Note: potency is the fitted concentration of half-maximal effect. The procedure, abridged: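 Compounds were pin-transferred into cell-free DMEM with 10% FBS, and green fluorescence was read at excitation 485 nm and emission 535 nm. Intensities were expressed as fluorescein-equivalent values.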
Experiment [11] can be described thus: qHTS assay to test for compound auto fluorescence at 590 nm (red) in HEK293 cell free culture (AID 720683). Note: % is set by controls: 0 for no effect and ±100 for the full control effect. The gist of the method: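 Cell-free wells of DMEM with 10% FBS received compound, and intrinsic fluorescence was read at excitation/emission 540/590 nm. Values expressed as equivalence to Rose Bengal sodium.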
Experiment [12] can be described thus: qHTS assay to test for compound auto fluorescence at 590 nm (red) in HepG2 cell free culture (AID 720684). Note: % is set by controls: 0 for no effect and ±100 for the full control effect. The gist of the method: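 Auto fluorescence equivalency versus Rose Bengal sodium, red channel Ex/Em 540/590 nm; compounds in cell-free MEM/10% FBS; DMSO vehicle control.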
Experiment [13] can be described thus: qHTS assay to test for compound auto fluorescence at 535 nm (green) in HepG2 cell free culture (AID 720686). Note: potency is the fitted concentration of half-maximal effect.
The target in experiment [14] is Glucocorticoid receptor (Homo sapiens) (UniProt P04150). Kind of experiment: qHTS assay to identify small molecule agonists of the glucocorticoid receptor (GR) signaling pathway (AID 720691; active = well fitted activation curve with a large enough effect in the signal ratio in the repeat runs, not every such curve was filed as active; the % refers to the signal ratio; note: % is set by controls: 0 for no effect and ±100 for the full control effect). The gist of the method:
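Steps: seed GR-bla HeLa cells, incubate 4 h at 37 C/5% CO2; pin-transfer DMSO-dissolved compounds; incubate 18 h at 37 C; add LiveBLAzer B/G FRET substrate; after 2 h at room temperature, measure fluorescence.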

For experiment [15] the target is unchanged. Kind of experiment: qHTS assay to identify small molecule antagonists of the glucocorticoid receptor (GR) signaling pathway (AID 720692; active = well fitted inhibition curve with a large enough effect in the signal ratio in the repeat runs, not every such curve was filed as active; the % refers to the signal ratio; note: potency is the fitted concentration of half-maximal effect). The procedure, abridged:
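Antagonism was scored as loss of dexamethasone-driven (5 nM final) reporter signal in HeLa cells bearing a glucocorticoid response element–beta-lactamase construct, after 18 h compound exposure at 37 C and 2 h FRET substrate loading.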

The nature of experiment [16]: qHTS assay for small molecules that induce genotoxicity in human embryonic kidney cells expressing luciferase-tagged ATAD5 (AID 651632). Note: % is set by controls: 0 for no effect and ±100 for the full control effect; nearly all actives have a fitted effect of over 15% in size. The gist of the method: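 Cells were seeded at 2,000 per well, dosed with compound, and incubated 16 hr at 37C in 5% CO2. Luciferase activity was then quantified after a 30 min room-temperature incubation with Amplite.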
Experiment [17] is described as follows: qHTS assay to test for compound auto fluorescence at 460 nm (blue) in HepG2 cell free culture (AID 720685). Note: % is set by controls: 0 for no effect and ±100 for the full control effect. The gist of the method: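 Cell-free plates of MEM plus 10% FBS received 23 nL compound or DMSO vehicle; blue-channel (405/460 nm) intensity scored against triamterene as reference fluorophore.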
Experiment [18] is described as follows: qHTS assay to test for compound auto fluorescence at 460 nm (blue) in HepG2 cells (AID 720687). Note: % is set by controls: 0 for no effect and ±100 for the full control effect. The procedure, abridged: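 HepG2 cells in MEM with 10% FBS, attached overnight at 37 C, were exposed to compound or DMSO for 1 hr at 37 C, 5% CO2. Blue fluorescence was read at 405/460 nm, with triamterene as reference fluorophore.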
Experiment [19] in a line: qHTS assay for small molecules that induce genotoxicity in human embryonic kidney cells expressing luciferase-tagged ATAD5 - cell viability (AID 651634; calls by dose curve; note: potency is the fitted concentration of half-maximal effect; nearly all actives have a fitted effect of over 25% in size). The procedure, abridged:
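Cells (HEK293T, luciferase-tagged ATAD5) are seeded at 2,000 per well, dosed with compound or DMSO vehicle, and incubated 15.5 hr at 37C and 5% CO2. CellTiter-Fluor is added for 30 min before fluorescence is measured.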

Where “and” joins values, the source holds several entries; their conditions need not be identical. Identical values can stand only once. A number with no mark means an inactive call. Records with an inconclusive call do not appear. Calls of active or inactive are those of the source. Unless noted, calls come from the whole dose curve; as a rule, active = well fitted curve in the direction sought with a large enough effect in the repeat runs; inconclusive = weak or mixed curves; inactive = no such curve, though single readings can be large; an effect the other way counts as inactive or inconclusive.
Tags give direction and shape of the fitted curve or compound fluorescence and quenching.

Sequence of Glucocorticoid receptor (Homo sapiens) (P04150 whole entry, looked up): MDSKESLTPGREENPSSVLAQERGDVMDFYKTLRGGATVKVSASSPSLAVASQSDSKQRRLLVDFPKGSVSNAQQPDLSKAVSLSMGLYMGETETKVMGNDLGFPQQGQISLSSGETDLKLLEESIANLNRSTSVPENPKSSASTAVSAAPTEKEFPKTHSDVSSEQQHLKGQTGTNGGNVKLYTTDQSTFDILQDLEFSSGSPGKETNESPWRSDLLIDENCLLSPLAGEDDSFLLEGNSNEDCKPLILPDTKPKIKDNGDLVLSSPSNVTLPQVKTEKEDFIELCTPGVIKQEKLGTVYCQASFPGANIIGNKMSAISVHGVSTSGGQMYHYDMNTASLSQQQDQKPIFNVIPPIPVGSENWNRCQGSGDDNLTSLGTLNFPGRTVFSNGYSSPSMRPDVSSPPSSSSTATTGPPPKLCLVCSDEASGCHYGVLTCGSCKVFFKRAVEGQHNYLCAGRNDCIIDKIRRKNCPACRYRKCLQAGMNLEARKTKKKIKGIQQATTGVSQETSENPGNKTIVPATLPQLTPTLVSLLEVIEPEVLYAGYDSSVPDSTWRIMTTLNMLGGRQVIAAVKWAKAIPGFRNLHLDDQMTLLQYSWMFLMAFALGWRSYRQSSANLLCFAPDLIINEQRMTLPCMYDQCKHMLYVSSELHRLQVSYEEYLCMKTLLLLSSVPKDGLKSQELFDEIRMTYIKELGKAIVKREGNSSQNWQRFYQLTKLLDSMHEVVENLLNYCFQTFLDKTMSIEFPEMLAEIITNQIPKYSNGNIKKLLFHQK

With `O=C(O[C@@H]1Cc2c(O)cc(O)cc2O[C@@H]1c1cc(O)c(O)c(O)c1)c1cc(O)c(O)c(O)c1`, the Potency result in [1], in experiment [2], in experiment [5], in experiment [6], in experiment [8] and in experiment [9] was “inactive” each time. Also, the Potency entry in experiment [10], in [13], in [14] and in [15] was “inactive” throughout. In addition, in experiment [3], the Potency was 27.4 µM (active). Besides, the molecule was classed as inactive in experiment [4], in [7], in experiment [11] and in experiment [12].

As to `CCCCCCCCCCCCCCCCCl`, the Potency result in [16], in experiment [1], in experiment [2], in experiment [14] and in [15] was “inactive” throughout. For the same molecule, in experiment [4], the fluorescence, relative to Rose Bengal is -0.733% [at 18.6 µM]. The fluorescence, % of fluorescein control is -0.021% [at 18.6 µM] in [5] and -0.0406% [at 18.6 µM] in experiment [13]. Besides, the fluorescence, % of triamterene in experiment [6] was 0.0135% [at 18.6 µM]. In addition, the fluorescence, % of fluorescent control is 0.199% [at 18.6 µM] in experiment [7]; -0.061% [at 18.6 µM] in [9]; -0.466% [at 18.6 µM] in experiment [11]; -0.0526% [at 18.6 µM] in experiment [17]; -0.0903% [at 18.6 µM] in experiment [18]. For the same molecule, the fluorescence, % of fluorescein in [8] is -0.0655% [at 18.6 µM]. Besides, the activity change in [10] was -0.0974% [at 18.6 µM, hits give high values].

For the molecule `COc1ccc(CCN2CCC(Nc3nc4ccccc4n3Cc3ccc(F)cc3)CC2)cc1`, the Potency in [1] is 26.6 µM (active) and 11.1 µM (active); in experiment [19], 26.6 µM (active) and 44.2 µM (active); in [2], 49.6 µM (active). Moreover, the molecule was classed as inactive in experiment [4], in experiment [7], in experiment [11] and in [12]. Moreover, the Potency result in experiment [5], in [6], in experiment [8], in [9], in [10] and in [13] was “inactive” in each case. Besides, in experiment [18], the Potency entry was “inactive”.

Take `CCN(CC)C(=S)SSC(=S)N(CC)CC`: the Potency entry in [2], in experiment [5], in [8], in experiment [9], in experiment [10] and in [17] was “inactive” each time. Further, the Potency result in experiment [13], in [18], in experiment [14] and in experiment [15] was “inactive” in each case. Moreover, the Potency in experiment [3] was 7.7 µM (active) and 7.02 µM (active). Further, the outcome in [4], in [7] and in [11] was inactive.

Take `O=C1OC2(c3ccc(O)cc3Oc3cc(O)ccc32)c2ccccc21`: the Potency entry in experiment [2], in [9] and in experiment [17] was “inactive” each time. Also, the Potency is 84.1 nM (active) and 61.1 nM (active) in experiment [3]; 3.16 µM (active) and 2.51 µM (active) and 3.98 µM (active) in experiment [5]; 3.16 µM [fluorescent] (active) and 2.82 µM [fluorescent] (active) and 3.98 µM [fluorescent] (active) in experiment [8]; 3.55 µM [fluorescent] (active) and 3.98 µM [fluorescent] (active) in [10]; 3.16 µM [fluorescent] (active) and 2.82 µM [fluorescent] (active) and 3.55 µM [fluorescent] (active) in experiment [13]. Also, the outcome in experiment [4], in [7] and in experiment [11] was inactive.

`Nc1ccc(O)cc1`: the Potency in experiment [1] was 26.6 µM (active) and 30.6 µM (active) and 31.8 µM (active); in experiment [2], 31.8 µM (active); in experiment [3] it was 841 nM (active) and 3.06 µM (active) and 897 nM (active); in experiment [15], 49 µM (active). In addition, the molecule was classed as inactive in experiment [4], in experiment [7], in experiment [11] and in experiment [12]. Also, the Potency entry in experiment [5], in experiment [6], in [8], in [9], in experiment [10] and in [17] was “inactive” throughout. Besides, the Potency result in experiment [13] and in experiment [18] was “inactive” throughout.

In the case of `CCCCC(CC)COC(=O)CC(C(=O)OCC(CC)CCCC)S(=O)(=O)O` (stereo not given), the Potency result in experiment [16], in experiment [2], in [5], in experiment [8], in experiment [9] and in [10] was “inactive” throughout. In addition, the Potency entry in experiment [17], in experiment [13], in [18] and in experiment [14] was “inactive” throughout. The Potency was 29.8 µM (active) and 58.8 µM (active) and 61.1 µM (active) in experiment [1]; 58.8 µM (active) in experiment [3]. Also, the result in experiment [4] and in [11] was inactive.
